G9a inh: qHTS Assay for Inhibitors of Histone Lysine Methyltransferase G9a; 8.8% of 350,000 active; G9a H3K9 monomethylation, AlphaScreen, 2 h; Potency, µM (series often up to 102 µM), for inactives: at the highest dose activity, negative = inhibition, actives largely listed as inhibitors; Histone-lysine N-methyltransferase EHMT2 (Homo sapiens), Q96KQ7; also: % is scaled to controls: 0 for no effect and ±100 for the full control effect; nearly all actives have a fitted effect of over 75% in size
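Signal arises when biotinylated H3K9 peptide, once monomethylated, bridges streptavidin donor and antibody-captured acceptor beads. Enzyme at 20 nM was preincubated 15 min with test compounds; peptide 500 nM and SAM 20 uM then reacted for 2 h.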
12-LOX inh: Primary qHTS assay for inhibitors of human arachidonate 12S-lipoxygenase (ALOX12): Round 2 | 1.1% of 580,000 active | purified 12hLO, xylenol orange hydroperoxide absorbance | Potency, µM (highest dose often 108 µM), inactives show at the highest dose activity change, negative = inhibition, actives largely listed as inhibitors | Polyunsaturated fatty acid lipoxygenase ALOX12 (Homo sapiens), P18054; also: % is scaled to controls: 0 for no effect and ±100 for the full control effect
Target sequence (P18054 whole entry, looked up): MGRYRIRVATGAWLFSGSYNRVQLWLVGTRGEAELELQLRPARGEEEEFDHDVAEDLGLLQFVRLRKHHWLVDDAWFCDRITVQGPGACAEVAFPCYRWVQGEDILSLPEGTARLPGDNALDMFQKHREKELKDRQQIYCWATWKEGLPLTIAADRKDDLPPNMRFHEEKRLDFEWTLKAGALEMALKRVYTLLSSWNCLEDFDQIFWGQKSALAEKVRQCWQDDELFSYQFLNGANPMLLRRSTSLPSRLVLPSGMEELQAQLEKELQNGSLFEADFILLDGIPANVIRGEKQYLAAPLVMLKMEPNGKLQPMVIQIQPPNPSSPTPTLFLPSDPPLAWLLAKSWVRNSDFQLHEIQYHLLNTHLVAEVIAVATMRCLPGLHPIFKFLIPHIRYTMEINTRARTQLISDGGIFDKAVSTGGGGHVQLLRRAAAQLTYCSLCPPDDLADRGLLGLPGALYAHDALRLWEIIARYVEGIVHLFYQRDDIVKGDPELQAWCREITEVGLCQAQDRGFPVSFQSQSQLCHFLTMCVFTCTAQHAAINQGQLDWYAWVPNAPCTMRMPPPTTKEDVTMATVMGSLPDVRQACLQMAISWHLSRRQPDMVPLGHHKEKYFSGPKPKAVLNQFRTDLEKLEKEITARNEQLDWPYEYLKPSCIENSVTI
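Purified human 12hLO at 150 nM in 25 mM Hepes, 0.01% Triton X-100, pH 7.0, preincubated 15 min at room temperature with compound. Reaction started with 40 uM arachidonic acid, 30 min at room temperature. Hydroperoxide measured by Fe-xylenol orange, 573/405 nm absorbance ratio.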
GRP78 ERSR act: qHTS for Inducers of the Endoplasmic Reticulum Stress Response (ERSR) in Human Glioma: qHTS. U87-MG GRP78 promoter luciferase reporter, 16 h. Potency, µM, without a hit: top-dose activation, most hits filed as activators. 0.02% of 420,000 active. AID 602332, 2012; also: series mostly up to about 76 µM; % of control where 0% means no effect; nearly all actives have a fitted effect of over 35% in size
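Stably transfected U87-MG glioma cells carrying a GRP78-based luciferase sensor; 16 h compound incubation. Luminescence end-point read 10 min after Bright-Glo addition at room temperature.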
VDR inhibitor: Inhibitors of the vitamin D receptor (VDR): qHTS; 0.93% of 400,000 active; AID 504847, 2011; VDR-SRC2-3 peptide fluorescence polarization, 2 h; Vitamin D3 receptor (Homo sapiens), P11473; Potency, µM, for the others: max response, negative = inhibition, usual class: inhibitors; also: % is scaled to controls: 0 for no effect and ±100 for the full control effect
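Compounds are added to VDR with labelled SRC2-3 coactivator peptide and held 2 h at room temperature. Inhibition of the VDR–peptide interaction is then read as a change in fluorescence polarization.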
Sfp inh: qHTS Assay for Inhibitors of Bacillus subtilis Sfp phosphopantetheinyl transferase (PPTase); 4'-phosphopantetheinyl transferase ffp (Bacillus subtilis), Q9F4F7; Biochemical Sfp PPTase activity, qHTS; Potency, µM, for the others: largest response in the series, negative = inhibition, usual class: inhibitors; 3.5% of 310,000 active;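 also: the enzyme is Sfp with the accession as filed and its product quenches rhodamine fluorescence; 0% = enzyme reaction without inhibitor and -100% = no enzyme wells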
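Sfp 15 nM + cpd, 15 min RT; start w/ rhodamine-CoA 5 uM, BHQ-2-YbbR 12.5 uM (final); 50 mM Hepes pH 7.6, 10 mM MgCl2, 0.01% NP-40, 0.01% BSA; read 525/598 nm at 0 and 30 min.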
The depositor's hits bear a star; ? = inconclusive; . = not tested or not shown; ! = repeats disagree; [ ] = dose if it differs, or a comment. The sample as a whole holds a higher share of hits than the screen did. Calls follow the shape of the dose curve; as a rule, active = well fitted curve in the direction sought with a large enough effect; inconclusive = small, poorly fitted or top-dose-only effect, or another doubt; inactive = no such curve, though single readings can be large; an effect the other way counts as inactive or inconclusive. Potency is read from the fitted curve at half-maximal effect.

SMILES	G9a inh	12-LOX inh	GRP78 ERSR act	VDR inhibitor	Sfp inh
CC1CCC2(CC1)NC(=O)N(NC(=O)CSc1ncnc3ccccc13)C2=O (configuration not stated)	.	-7%	.	.	.
CNC(=O)NC(=O)COC(=O)c1cc(-c2ccco2)nc2ccccc12	.	16µM*	.	.	.
O=C(CSc1cn[nH]n1)Nc1nc2ccccc2s1	40µM*	-5%	-2%	3%	35%
O=C(CSc1nnc(-c2ccncc2)n1-c1ccc(Cl)cc1)NCc1ccc2c(c1)OCO2	.	-1%	.	.	.
CC(C(=O)NC1C=CS(=O)(=O)C1)N1C(=O)/C(=C/c2cccc(Cl)c2)SC1=S (configuration not stated)	25µM*	?	20%	?	-8%
CC(C)Sc1nnc(CNC(=O)C23CC4CC(CC(C4)C2)C3)n1Cc1ccccc1	32µM*	-8%	-2%	1%	-6%
CCOc1ccc(-c2n[nH]c(C(=O)NN)c2C)cc1	8%[59 µM]	14%	-1%	-5%	5%
Cc1ccc(C(=O)N2CCN(Cc3ccc4c(c3)OCO4)CC2)cc1C	?	-15%	-4%	-13%	10%
NC(=O)c1cc(Cl)ccc1OCC(=O)N1CCCCCC1	.	20%	.	.	.
O=C(Nc1nc2ccsc2c(=O)s1)C1CCC1	1%	45%	3%	11%	?
CCc1nn(-c2ccccc2)c(=S)c2ccccc12	14µM*	-16%	0%	12%	4%
COc1ccccc1NC(=O)C(C)OC(=O)C(C)SCC(=O)Nc1ccc(C)cc1 (configuration not stated)	35µM*	?	-4%	-17%	.
COc1cccc(C(CNc2ccc(S(=O)(=O)N3CCN(C)CC3)cc2[N+](=O)[O-])N(C)C)c1 (configuration not stated)	50µM*	?	-1%	-3%	.
O=C(/C=C/c1ccc([N+](=O)[O-])cc1)Nc1ncc([N+](=O)[O-])s1	50µM*	0%	-10%	1%	40µM*
COc1ccc(CNC(=O)Cc2nc(-c3cccs3)oc2C)cc1	.	-3%	.	.	.
COc1ccc(N2CCN(C(=O)C(=O)c3cn(CC(=O)N4CCCCCC4)c4ccccc34)CC2)cc1	71µM*	-1%	-4%	12%	3%
CC(C)CCN1C(=O)N(CCCc2ccncc2)C(=O)C12CCN(CC1=CC[C@H]3C[C@@H]1C3(C)C)CC2	.	60%	.	.	.
COc1ccc(CNC(=O)CCc2ncc(-c3ccccc3)o2)cc1	.	17%	.	.	.
COc1cc2nc3c(c([Si](C)(C)C(C)(C)C)c2cc1OC)Cn1c-3cccc1=O	.	.	.	.	79µM*
CCCn1c(SC2C(=O)CC(C)(C)CC2=O)nc2c1c(=O)n(C)c(=O)n2C	56µM*	?	-4%	-15%	-13%
CC(=O)c1sc2ccccc2c1OC(=O)c1ccc(C(C)(C)C)cc1	.	-4%	.	.	.
N#CC(C#N)=c1ccc2c(c1)N1C3=C(CCCC3)CC3CCCCC31N=2 (configuration not stated)	2.2µM*	-1%	-9%	9%	23%
CC(=O)c1ccc(OCc2ccc(Cl)cc2Cl)cc1	.	-6%	.	.	.
COCCCN1C(=O)C(=O)/C(=C(/O)c2ccccc2)C1c1ccc2c(c1)OCO2 (configuration not stated)	56µM*	-29%	3%	12%	23%
Cc1c(NC(=S)NC(=O)c2ccc(-c3ccc(Cl)cc3)o2)cccc1C(=O)O	45µM*	28µM*	12%	?	-29%
SMILES	G9a inh	12-LOX inh	GRP78 ERSR act	VDR inhibitor	Sfp inh
CCCOc1ccc(/C(O)=C2\C(=O)C(=O)N(c3ccccn3)C2c2ccccc2F)cc1C (configuration not stated)	79µM*	0%	6%	-6%	1%
CC1CCc2nc(NC(=O)Cc3n[nH]c(=O)c4ccccc34)sc2C1 (configuration not stated)	.	-6%	.	.	.
COc1cc(CNn2c(C)n[nH]c2=S)cc(Br)c1OCc1ccc(F)cc1	22µM*	?	0%	-4%	-10%
Cn1c(=O)c2cc(S(=O)(=O)NC(C(=O)Nc3cccnc3)c3ccccc3)ccc2n(C)c1=O (configuration not stated)	8.9µM*	-28%	-1%	-12%	-7%
COc1cc(C2CC(=O)Nc3ccsc32)ccc1OCc1ccccc1 (configuration not stated)	.	8%	.	.	.
CCCCN(CCCNC(=O)c1c(C)cc(=O)oc1C)c1ccccc1	50µM*	-2%	1%	-21%	12%
CC1=NN(c2ccc(C)cc2)C(=O)/C1=C\c1ccc(Br)s1	?	-17%	-3%	-21%	-7%
CSc1cccc(NC(=O)CCc2ncc(-c3c(F)cccc3F)o2)c1	.	-30%	.	.	.
COCCCN1CN(S(=O)(=O)c2cccs2)c2nc3ccccc3nc21	13µM*	3%	6%	0%	3%
Cc1cc2cc(NS(=O)(=O)c3ccccc3)ccc2[nH]1	.	-29%	.	.	.
COc1ccc(C=C2C(=O)OC(C)(C)OC2=O)cc1OC	-9%[2.33 µM]	-43%	-5%	-3%	-12%
Cc1cc(C)c(NC(=O)CSc2ccc(-c3cccnc3)nn2)c(C)c1	25%	58%	-2%	2%	56µM*
Cc1ccc(C)c(S(=O)(=O)Nc2ccc(S(=O)(=O)C3CCCC3)cc2)c1	.	-4%	.	.	.
CCC(=O)N1CCN(c2cc(C)ccc2C)CC1	-48%[12.7 µM]	0%	-3%	-8%	?
COC(=O)c1ccc(NC(=S)NC(=O)c2cccnc2)cc1	.	0%	0%	-8%	89µM*
Cc1c(CC(=O)Nc2ccc(Cn3cncn3)cc2)c(=O)oc2cc(O)ccc12	.	8%	.	.	.
CNC(=O)NC(=O)C(C)n1nc(C(=O)O)c2ccccc2c1=O (configuration not stated)	.	2%	.	.	.
Cc1cc(C)nc(SCC(=O)N/N=C/c2cccn2-c2ccc(O)cc2)n1	40µM*	-20%	-1%	4%	-2%
CCCN(C)C(=O)c1cn2cc(-c3cccc(Cl)c3)n(CC=C(C)C)c(=O)c2n1	.	63%	.	.	.
O=C1OC(c2ccccc2)=NC12CC2c1ccc(Cl)cc1 (configuration not stated)	3%[59 µM]	-27%	-1%	25µM*	?
Cc1c(C(=O)Nc2ccc(Nc3ccccc3)cc2)cccc1[N+](=O)[O-]	40µM*	-2%	-4%	-17%	2%
CCOC(=O)CC(C)(C)/C(C)=N/Nc1ccc([N+](=O)[O-])cc1[N+](=O)[O-]	8.9µM*	-18%	-2%	11%	1%

Screening data (PubChem BioAssay)
